Sampled rows, rich in hits. Any-hit rate of the full collection: about 12%.
Arbovirus anti: arbovirus infection inhibition | arbovirus infection cell-based antiviral screen | inhibition, % at 10 µM | hit rate 0.37% among 200,000 | AID 1251; in the data active = inhibition above about 30%
Lmaj promast: inhibitors of Leishmania major promastigote growth; Leishmania major promastigotes, resazurin fluorescence viability; inhibition, % at 10 µM; hit rate 9% among 200,000; in the data active = inhibition above about 50%;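 note: promastigotes grown with compound for 44 hours at 28 °C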
WT yeast gro inh: growth inhibition of WT yeast, mitochondrial fusion screen; inhibition, % at 10 µM; AID 1362; hit rate 2.1% among 190,000; mitochondrial fusion phenotypic screen, WT strain; in the data active = inhibition above about 58%; tested in S. cerevisiae
CHOP inh: CHOP inhibition in unfolded protein response; hit rate 3.8% among 220,000; inhibition, % at 10 µM; CHO-K1 CHOP-promoter luciferase, tunicamycin-induced, 15-18 h;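 active = compounds that reduced the stress-induced luciferase reporter signal by more than about 70% of percent inhibition, limit read from the data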;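 note: 0% = tunicamycin plus vehicle and 100% = wells without tunicamycin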
* = called active by the depositor; . = no result shown.

SMILES	Arbovirus anti	Lmaj promast	WT yeast gro inh	CHOP inh
Cn1cnc([N+](=O)[O-])c1Sc1ccc([N+](=O)[O-])cc1	-4	84*	-5	0
CCCCCSc1cc(OC)c(CCN(C)C)cc1OC	-14	100*	-12	29
COc1ccc(CNC(=O)C(NC(C)=O)C(C)C)cc1OC (stereo not drawn)	10	2	9	3
O=C(c1ccc(Cl)cc1)C1CCCN(Cc2ccc3ncccc3c2)C1 (stereo not drawn)	-5	88*	55	27
CN1C(=O)C(Cc2cccc3ccccc23)C(=O)N(C)C1=O	0	-5	7	-8
Fc1ccc(C(OCCN2CCN(CCCc3ccccc3)CC2)c2ccc(F)cc2)cc1	.	.	.	6
O=c1[nH]c(=O)n(Cc2ccc(F)cc2)c(O)c1/C=N/Nc1ccccc1	.	.	.	20
CCN(CC)CCCOC(=O)C(OC(C)C)(c1ccccc1)c1ccccc1	3	89*	36	25
CCc1cc2c(N3CCN(C)CC3)ncnc2s1	13	73*	-10	-23
Cc1cccc(N=Cc2c(O)n(-c3ccccc3C)c(=O)[nH]c2=O)c1	14	-3	10	-19
O=C1NC(=S)NC(=O)C1=Cc1cccc2cc3ccccc3cc12	.	.	.	108*
O=C1NC(=O)C(CCc2ccncc2)(CCc2ccncc2)C(=O)N1CCc1ccc(F)cc1	22	9	-5	-7
NCCCC(=O)OC1N=C(c2ccccc2Cl)c2cc(Br)ccc2NC1=O (stereo not drawn)	9	3	-3	17
COc1cc(C)cc(CN2CC=C(c3ccccc3)CC2)c1O	22	65*	19	26
Cc1cc2c(C(F)(F)F)cc(=O)oc2c2c1NCCC2	1	-1	11	56
CCn1c(O)c(/C=N/NC(=O)c2ccncc2)c(=O)[nH]c1=S	19	99*	-16	-4
CCC(C)N1C(=O)/C(=C/c2ccc3c(c2)CCN3CCCCl)C(=O)NC1=S (stereo not drawn)	-11	55*	9	11
N#CSCC(=O)N1c2ccccc2CCc2ccccc21	-32	96*	1	66
COc1cc2c(cc1OC)-c1c(OC)c(OC)c(OC)c3ccnc(c13)C2=O	-39	78*	6	58
NC12CN3CN(CN(C3)C1)C2 (tested in a mixture with another compound)	8	-4	-40	15
CC(=O)NN1C(=O)c2ccccc2NC1c1cccnc1 (stereo not drawn)	5	-2	4	12
CC(C)CCNC(=O)c1cc(C(=O)c2cc(F)ccc2O)cn(CCC(C)C)c1=O	2	14	5	49
O=c1c(C=NCc2cccs2)c(O)n(C2CCCCC2)c(=O)n1C1CCCCC1	12	16	-18	25
Fc1ccc(C(OCCN2CCCC2)c2ccc(Br)cc2)cc1 (stereo not drawn)	-39	100*	21	-7
CCN1CCN(c2cc(N3CCCC3)c(F)cc2[N+](=O)[O-])CC1	-9	71*	2	22
SMILES	Arbovirus anti	Lmaj promast	WT yeast gro inh	CHOP inh
CC(C)N1CC=C(c2c[nH]c3ccccc23)CC1	-6	3	1	25
CN(C)c1ccc(-[n+]2c(-c3ccccc3)cc(-c3ccccc3)cc2-c2ccccc2)cc1	-23	100*	77*	67
Cn1c(O)c(C(=Nc2ccccc2)SCc2ccc(Cl)cc2)c(=O)n(C)c1=O	.	.	.	28
O=c1[nH]c(=S)n(C2CC2)c(O)c1/C=N/Nc1ccccc1	-39	89*	58*	-5
O=C(c1ccc(Cl)cc1)C1CCCN(Cc2cccc3cnccc23)C1 (stereo not drawn)	3	99*	42	43
C=CCc1cc(C=C2C(=O)N(C)C(=O)N(C)C2=O)cc(OCC)c1OCc1ccccc1	-4	35	15	89*
O=C(O)c1ccc2c(c1)C1C(Cl)C(Sc3ccccc3[N+](=O)[O-])CC1C(c1cccc([N+](=O)[O-])c1)N2 (stereo not drawn)	30	-5	-6	81*
O=c1cc(C(F)(F)F)c2cc3c4c(c2o1)CCCN4CCC3	4	6	21	93*
Brc1ccc(CN2CCNCC2)s1	3	-4	21	71*
O=C(c1cccc(Cl)c1)C1CCCN(Cc2ccon2)C1 (stereo not drawn)	-2	-3	-14	-1
O=C(COc1ccc(Cl)cc1)N1CCN(C/C=C/c2ccccc2)CC1	-8	89*	44	51
CCc1n[nH]c(CCN)n1	.	.	.	13
COC(=O)N(C)c1ccc(C(O)(C(=O)OC)C(F)(F)F)cc1 (stereo not drawn)	9	87*	5	15
CSc1ncc(CN2CCCC(C(=O)c3cccc(Cl)c3)C2)cn1 (stereo not drawn)	-3	82*	34	25
O=C1NC(=O)N(c2ccc3c(c2)OCO3)C(=O)/C1=C\c1ccc(N2CCCCC2)o1	6	-2	-6	-2
O=C(Nc1nccs1)c1c(O)c2c(n(Cc3ccco3)c1=O)CCCC2	.	.	.	24
CCC(C)n1c(O)c(/C=N/N2CCOCC2)c(=O)[nH]c1=S (stereo not drawn)	7	55*	2	13
Cc1[nH]n(-c2ccccc2)c(=O)c1C(c1ccc([N+](=O)[O-])cc1)c1c(C)[nH]n(-c2ccccc2)c1=O	1	62*	19	15
CSc1nc(N)c(N=Nc2ccc([As](=O)(O)O)cc2)c(=O)[nH]1	.	.	.	13
O=C1NC(=O)N(Cc2ccc(F)cc2)C(=O)/C1=C\C=C\c1ccco1	.	.	.	0
CC(C)(C)C(=O)c1cn(Cc2ccccc2)c2ccccc12	8	5	27	33
CP(=O)(O)CN1CCCCC1	3	-2	8	17
O=c1c2ccc(Cl)cc2[nH]c(=S)n1-c1cccnc1	-5	0	1	26
Oc1ccc(/C=N/NP(=S)(c2ccccc2)c2ccccc2)cc1	-15	90*	5	27
CN1C2CCC1CC(OC(=O)c1ccc(Cl)cc1)(C(=O)O)C2 (stereo not drawn)	11	-3	18	22
SMILES	Arbovirus anti	Lmaj promast	WT yeast gro inh	CHOP inh
COc1ccccc1-n1c(O)c(/C=N/N2CCCCC2)c(=O)n(-c2ccccc2OC)c1=S	.	.	.	8
C=CCn1c(O)c(C(C)=O)c(=O)[nH]c1=O (tested in a mixture with another compound)	.	.	.	8
CC1CCCN(C(=O)c2ccc(N3CC4CC(C3)c3cccc(=O)n3C4)c([N+](=O)[O-])c2)C1 (stereo not drawn)	-9	-1	-13	9
CC(=O)Nc1nc(CCl)cs1	10	-4	-12	11
Cc1ccccc1-n1c(/C=C/c2ccccn2)nc2ccccc2c1=O	.	.	.	-22
Cc1nn(-c2ccccc2)c2c1C(c1ccc3c(c1)OCO3)SCC(=O)N2 (stereo not drawn)	12	99*	-13	19
C[C@@H]1C2C[C@@]34COC(=O)C3=CC=C[C@H]4[C@@]13C[C@H](c1ccoc1)O[C@@H]3O2	1	10	-4	5
O=C(COc1ccccc1)c1cn(Cc2ccccc2)c2ccccc12	-5	-3	-2	25
Cc1cc(C(=O)N=Nc2c(O)n(C)c3ccccc23)c(C)o1	-8	69*	-4	-4
COC1C(OC(=O)c2ccc(C)[nH]2)C(O)C(Oc2ccc3c(O)c(NC(=O)c4ccc(O)c(CC=C(C)C)c4)c(=O)oc3c2Cl)OC1(C)C (stereo not drawn)	.	.	.	19
CCc1c(C(=O)NN2C(=O)C3C4CCC(O4)C3C2=O)csc1C (stereo not drawn)	5	-3	-7	-4
